Measured values as given in PubChem BioAssay AID1159580 (chemical genetic matrix, 2015).
Several values for one entry are separate records, joined by “and”; a condition that tells them apart may be missing. Equal values may be shown once. Screen size: about 5,500 compounds; about 2,000 (36%) were called active. Inconclusive results (about 18%) are left out. Cut-off read from the data, not from the text of the source: active = normalized growth mostly below about 0.91 (no sharp cut-off); inconclusive = no clear call, values can overlap the other calls; inactive = mostly above about 0.92. The list shows a part of the results.

Experiment: chemical genetic growth profiling, strain panel (AID 1159580);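 note: tested at 20 µM; growth read once vehicle control cultures reached saturation at 30 °C; 1 = growth at the plate median or of vehicle wells; lower values mean less growth of the strain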
Conditions: S. cerevisiae deletion strains, growth OD

Measured: normalized growth

CC1(C)CC2C1CCC1(C)OC2(C)CCC1O (stereo not given)
inactive: locus YAL021C, strain ccr4, hits give low values 1.02 | locus YAL026C, strain drs2, hits give low values 1.05 | locus YAL030W, strain snc1, hits give low values 1.03 | locus YBL061C, strain skt5, hits give low values 1.03 | locus YBR009C, strain hhf1, hits give low values 1.03 | locus YBR021W, strain FUR4, hits give low values 1.03 | locus YBR023C, strain chs3, hits give low values 1.03 | locus YBR171W, strain sec66, hits give low values 1.03 | locus YBR229C, strain ROT2, hits give low values 1.02 | locus YBR231C, strain swc5, hits give low values 1.02 | locus YBR279W, strain paf1, hits give low values 1.02 | locus YCL011C, strain gbp2, hits give low values 1.02 | locus YCL016C, strain dcc1, hits give low values 1.01 | locus YCL029C, strain bik1, hits give low values 1.01 | locus YCL061C, strain MRC1, hits give low values 1.03 | locus YCL069W, strain vba3, hits give low values 1.03 | locus YCR088W, strain abp1, hits give low values 1.02 | locus YDL005C, strain med2, hits give low values 1.03 | locus YDL035C, strain GPR1, hits give low values 0.989 | locus YDL040C, strain nat1, hits give low values 1.01 | locus YDL074C, strain BRE1, hits give low values 1.02 | locus YDL101C, strain DUN1, hits give low values 1.03 | locus YDL185W, strain tfp1, hits give low values 1.01 | locus YDL192W, strain arf1, hits give low values 1 | locus YDR001C, strain nth1, hits give low values 1.02 | locus YDR069C, strain doa4, hits give low values 1.02 | locus YDR101C, strain arx1, hits give low values 0.993 | locus YDR137W, strain rgp1, hits give low values 1.03 | locus YDR159W, strain sac3, hits give low values 1.03 | locus YDR162C, strain NBP2, hits give low values 1.02 | locus YDR195W, strain ref2 1.02 | locus YDR297W, strain sur2, hits give low values 1.04 | locus YDR318W, strain mcm21, hits give low values 0.994 | locus YDR334W, strain swr1, hits give low values 1.03 | locus YDR335W, strain msn5, hits give low values 1.02 | locus YDR388W, hits give low values 1.01 | locus YDR392W, strain spt3, hits give low values 0.958 | locus YDR502C, strain sam2, hits give low values 1.03 | locus YEL003W, strain gim4, hits give low values 1.02 | locus YEL037C, strain rad23, hits give low values 1.02 | locus YEL061C, strain CIN8 (second series), hits give low values 1.02 | locus YER015W, strain faa2, hits give low values 1.04 | locus YER016W, strain bim1, hits give low values 1.02 | locus YER110C, hits give low values 1.01 | locus YER111C, strain swi4, hits give low values 1.02 | locus YER155C, strain BEM2 (second series), hits give low values 1.04 | locus YER155C, strain BEM2, hits give low values 0.996 | locus YER167W, strain BCK2, hits give low values 1 | locus YFR010W, strain ubp6, hits give low values 1.04 | locus YGL078C, strain dbp3, hits give low values 1.03 | locus YGL086W, strain mad1, hits give low values 1.02 | locus YGL167C, strain pmr1, hits give low values 1.03 | locus YGL173C, strain kem1, hits give low values 1.04 | locus YGL227W, strain vid30, hits give low values 1.01 | locus YGL240W, strain doc1, hits give low values 1.03 | locus YGL248W, strain PDE1, hits give low values 1.07 | locus YGL253W, strain hxk2, hits give low values 1.04 | locus YGR135W, strain pre9, hits give low values 1.08 | locus YGR229C, strain SMI1, hits give low values 0.978 | locus YGR252W, strain gcn5, hits give low values 1.11 | locus YHR013C, strain ard1, hits give low values 1.06 | locus YHR027C, strain rpn1, hits give low values 1.05 | locus YHR030C, strain SLT2, hits give low values 0.992 and 1.02 | locus YHR079C, strain IRE1 (second series), hits give low values 1.01 | locus YHR079C, strain IRE1, hits give low values 1.02 | locus YHR094C, strain hxt1, hits give low values 1.02 | locus YHR129C, strain ARP1, hits give low values 1.01 | locus YHR142W, strain chs7, hits give low values 1.02 | locus YHR200W, strain rpn10, hits give low values 1.03 | locus YIL066C, strain RNR3, hits give low values 1.01 | locus YIL073C, strain SPO22, hits give low values 1.02 | locus YIL125W, strain kgd1, hits give low values 0.999 | locus YIR030C, strain dcg1, hits give low values 1 | locus YJL092W, strain hpr5, hits give low values 1.03 | locus YJL095W, strain BCK1 (second series), hits give low values 1.03 | locus YJL095W, strain BCK1, hits give low values 1.09 and 1.03 | locus YJL115W, strain asf1, hits give low values 1.03 | locus YJL129C, strain trk1, hits give low values 1.05 | locus YJL134W, strain LCB3, hits give low values 1 | locus YJL154C, strain vps35, hits give low values 1.03 | locus YJL164C, strain tpk1, hits give low values 1.01 | locus YJL166W, strain qcr8, hits give low values 1.03 | locus YJL168C, strain set2, hits give low values 1.01 | locus YJL187C, strain SWE1 (second series), hits give low values 1.05 | locus YJR043C, strain POL32, hits give low values 0.976 | locus YJR066W, strain TOR1, hits give low values 0.959 | locus YJR075W, strain HOC1, hits give low values 1.01 | locus YKL009W, strain mrt4, hits give low values 0.984 | locus YKL068W, hits give low values 1 | locus YKL085W, strain MDH1 (second series), hits give low values 0.978 | locus YKL085W, strain MDH1, hits give low values 0.978 | locus YKL160W, strain elf1, hits give low values 1 | locus YKL190W, strain CNB1, hits give low values 1 | locus YKR001C, strain vps1, hits give low values 1.03 | locus YKR026C, strain gcn3, hits give low values 1.03 | locus YKR091W, strain srl3, hits give low values 1.01 | locus YLL001W, strain dnm1, hits give low values 0.991 | locus YLL026W, hits give low values 1.02 | locus YLL041C, strain sdh2, hits give low values 1.02 | locus YLR027C, strain aat2, hits give low values 1.02 | locus YLR039C, strain RIC1, hits give low values 1.05 | locus YLR058C, strain SHM2, hits give low values 1.03 | locus YLR102C, strain apc9, hits give low values 1 | locus YLR113W, strain HOG1, hits give low values 1.03 | locus YLR221C, strain rsa3, hits give low values 1.04 | locus YLR258W, strain gsy2, hits give low values 1.01 | locus YLR262C, strain YPT6 (second series), hits give low values 1.03 | locus YLR268W, strain sec22, hits give low values 0.981 | locus YLR320W, strain mms22, hits give low values 1.04 | locus YLR330W, strain CHS5, hits give low values 1 | locus YLR342W, strain FKS1 (second series), hits give low values 0.993 | locus YLR342W, strain FKS1, hits give low values 1.03 | locus YLR357W, strain rsc2, hits give low values 1.04 | locus YLR370C, strain arc18, hits give low values 1.02 | locus YLR371W, strain rom2, hits give low values 1.02 | locus YLR384C, strain iki3, hits give low values 1.02 | locus YLR418C, strain cdc73, hits give low values 1.08 | locus YML016C, strain PPZ1, hits give low values 1.01 | locus YML032C, strain rad52, hits give low values 1.02 | locus YML120C, strain ndi1, hits give low values 1.01 | locus YML124C, strain tub3, hits give low values 1.01 | locus YMR058W, strain fet3, hits give low values 1.04 | locus YMR078C, strain ctf18, hits give low values 1.02 | locus YMR125W, strain sto1, hits give low values 1.05 | locus YMR129W, hits give low values 1.01 | locus YMR205C, strain PFK2, hits give low values 1.04 | locus YMR223W, strain ubp8, hits give low values 1.01 | locus YMR231W, strain pep5, hits give low values 1.02 | locus YMR263W, strain SAP30, hits give low values 1.02 | locus YMR307W, strain GAS1, hits give low values 1.03 | locus YNL067W, strain RPL9B, hits give low values 1.04 | locus YNL071W, strain lat1, hits give low values 1.02 | locus YNL183C, strain NPR1, hits give low values 0.969 | locus YNL209W, strain ssb2, hits give low values 1.02 | locus YNL233W, strain BNI4, hits give low values 1.07 | locus YNL248C, strain rpa49, hits give low values 1.03 | locus YNL250W, strain rad50, hits give low values 1.04 | locus YNL271C, strain bni1, hits give low values 1.01 | locus YNL298W, strain CLA4, hits give low values 1.01 | locus YNL307C, strain MCK1, hits give low values 1.02 | locus YNL322C, strain KRE1 (second series), hits give low values 1.02 | locus YNR049C, strain mso1, hits give low values 1.06 | locus YNR052C, strain pop2, hits give low values 1.03 | locus YOL012C, strain htz1 1.1 | locus YOL147C, strain pex11, hits give low values 1.02 | locus YOR001W, strain rrp6, hits give low values 1.03 | locus YOR061W, strain CKA2, hits give low values 0.999 | locus YOR069W, strain VPS5, hits give low values 1 | locus YOR070C, strain gyp1, hits give low values 1.02 | locus YOR080W, strain dia2, hits give low values 1.05 | locus YOR083W, strain WHI5, hits give low values 1 | locus YOR106W, strain vam3, hits give low values 1 | locus YOR136W, strain idh2, hits give low values 1.02 | locus YOR144C, strain elg1, hits give low values 1 | locus YOR184W, strain ser1, hits give low values 0.981 | locus YOR231W, strain MKK1, hits give low values 1.02 | locus YOR265W, strain rbl2, hits give low values 1.03 | locus YOR270C, strain vph1, hits give low values 1.07 | locus YOR290C, strain snf2, hits give low values 1.01 | locus YOR316C, strain cot1, hits give low values 1.02 | locus YPL051W, strain arl3, hits give low values 1 | locus YPL078C, strain atp4, hits give low values 1.01 | locus YPL106C, strain sse1, hits give low values 1.04 | locus YPL240C, strain hsp82, hits give low values 1.02 | locus YPL256C, strain CLN2, hits give low values 1.03 | locus YPR119W, strain clb2, hits give low values 1 | locus YPR141C, strain kar3, hits give low values 0.987 | locus YPR163C, strain tif3, hits give low values 1.02 | locus YPR167C, strain met16, hits give low values 1.01 | strain wtn01, hits give low values 1
